The values below come from PubChem BioAssay (Tox21).

A number with no mark means an inactive call. Inconclusive results are not listed. Active and inactive are the calls of the source. Calls come from the whole dose curve; as a rule, active = well fitted curve in the direction sought with a large enough effect in the repeat runs; inconclusive = weak or mixed curves; inactive = no such curve, though single readings can be large; an effect the other way counts as inactive or inconclusive.

Assay [1] is described as follows: qHTS RealTime-Glo MT Cell Viability Assay in HepG2 cells - 40 hour (AID 1224870). Note: nearly all actives have a fitted effect of over 50% in size. In short, it runs like this: (§1)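 Real-time viability: cells seeded at 600 per well together with NanoLuc and cell-permeant prosubstrate, compounds added after 5 h incubation. Luminescence tracked at 0, 8, 16, 24, 32 and 40 h of exposure.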
(Quantitative high-throughput screening tests each substance at several concentrations.)

Assay [2] is described as follows: A CellTox Green Cytotoxicity Assay to monitor cytotoxicity in HEK293 cells - 40 hour (AID 1224871). Note: nearly all actives have a fitted effect of over 45% in size. Note: potency is the fitted concentration of half-maximal effect. In short, it runs like this: (§2)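 HEK293 cells premixed with CellTox Green dye were seeded at 600 cells/well and left 5 h at 37 C/5% CO2 before pin transfer of 23 nL compound in DMSO. Fluorescence from dye bound to dead-cell DNA was read during 40 h treatment.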
The nature of assay [3]: qHTS RealTime-Glo MT Cell Viability Assay in HEK293 cells - 16 hour (AID 1224872). Note: top concentration of the series differs between compounds; nearly all actives have a fitted effect of over 50% in size. In short, it runs like this:
(§3)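 Reads taken at 0, 8, 16, 24, 32 and 40 h from the same wells. HEK293 cells (600/well) carried RealTime-Glo reagents from seeding, with compound added after a 5 h settle at 37 C.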

Assay [4] can be described thus: qHTS RealTime-Glo MT Cell Viability Assay in HepG2 cells - 8 hour (AID 1224873). Note: nearly all actives have a fitted effect of over 55% in size. In short, it runs like this:
as §1

A short description of assay [5]: qHTS RealTime-Glo MT Cell Viability Assay in HEK293 cells - 40 hour (AID 1224874). Note: nearly all actives have a fitted effect of over 50% in size. The settings on record: RealTime-Glo luminescence; max response: active compounds read low. In short, it runs like this: (§4)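 HEK293 cells mixed with RealTime-Glo reagents (NanoLuc plus cell-permeant prosubstrate) at 600 cells/well, preincubated 5 h at 37 C/5% CO2, then given 23 nL compound in DMSO. Nonlytic luminescence from viable cells was read at 0, 8, 16, 24, 32 and 40 h.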

The nature of assay [6]: A CellTox Green Cytotoxicity Assay to monitor cytotoxicity in HEK293 cells - 24 hour (AID 1224875). Note: nearly all actives have a fitted effect of over 45% in size. Note: potency is the fitted concentration of half-maximal effect. In short, it runs like this: as §2
Assay [7] in a line: A CellTox Green Cytotoxicity Assay to monitor cytotoxicity in HepG2 cells - 16 hour (AID 1224876). Note: nearly all actives have a fitted effect of over 45% in size. Note: potency is the fitted concentration of half-maximal effect. In short, it runs like this: (§5)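 HepG2 cells were seeded together with the CellTox Green dye at 600 cells/well, left 5 h at 37 C/5% CO2, then given compounds in DMSO. Fluorescence from dye bound to dead-cell DNA was read repeatedly over 40 h of treatment at 37 C.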
Assay [8] can be described thus: qHTS RealTime-Glo MT Cell Viability Assay in HepG2 cells - 32 hour (AID 1224877). Note: nearly all actives have a fitted effect of over 55% in size. In short, it runs like this: (§6)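 HepG2 suspension premixed with RealTime-Glo reagents is plated at 600 cells per well and left 5 h at 37 C/5% CO2. Compounds in DMSO then go in, and bioluminescence reflecting viable cell number is recorded over 40 h.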
The nature of assay [9]: A CellTox Green Cytotoxicity Assay to monitor cytotoxicity in HepG2 cells - 24 hour (AID 1224878). Note: nearly all actives have a fitted effect of over 45% in size. Note: potency is the fitted concentration of half-maximal effect. In short, it runs like this: as §5
The nature of assay [10]: A CellTox Green Cytotoxicity Assay to monitor cytotoxicity in HepG2 cells - 40 hour (AID 1224879). Note: nearly all actives have a fitted effect of over 40% in size. Note: potency is the fitted concentration of half-maximal effect. In short, it runs like this: as §5
The nature of assay [11]: qHTS RealTime-Glo MT Cell Viability Assay in HEK293 cells - 0 hour (AID 1224880). In short, it runs like this: as §4
A short description of assay [12]: A CellTox Green Cytotoxicity Assay to monitor cytotoxicity in HEK293 cells - 32 hour (AID 1224881). Note: nearly all actives have a fitted effect of over 40% in size. Note: potency is the fitted concentration of half-maximal effect. In short, it runs like this: as §2
Assay [13] can be described thus: A CellTox Green Cytotoxicity Assay to monitor cytotoxicity in HepG2 cells - 0 hour (AID 1224882). Note: nearly all actives have a fitted effect of over 35% in size. Note: potency is the fitted concentration of half-maximal effect. In short, it runs like this:
as §5

The nature of assay [14]: A CellTox Green Cytotoxicity Assay to monitor cytotoxicity in HepG2 cells - 32 hour (AID 1224883). Note: nearly all actives have a fitted effect of over 50% in size. Note: potency is the fitted concentration of half-maximal effect. In short, it runs like this:
as §5

Assay [15] can be described thus: A CellTox Green Cytotoxicity Assay to monitor cytotoxicity in HEK293 cells - 8 hour (AID 1224884). Note: nearly all actives have a fitted effect of over 35% in size. Note: potency is the fitted concentration of half-maximal effect. In short, it runs like this: as §2
Assay [16] in a line: qHTS RealTime-Glo MT Cell Viability Assay in HepG2 cells - 16 hour (AID 1224885). Note: nearly all actives have a fitted effect of over 50% in size. In short, it runs like this: as §6
Assay [17] in a line: qHTS RealTime-Glo MT Cell Viability Assay in HEK293 cells - 24 hour (AID 1224886). In short, it runs like this: as §3
Assay [18] is described as follows: qHTS RealTime-Glo MT Cell Viability Assay in HEK293 cells - 8 hour (AID 1224887). In short, it runs like this: as §4
Assay [19] is described as follows: A CellTox Green Cytotoxicity Assay to monitor cytotoxicity in HEK293 cells - 16 hour (AID 1224888). Note: nearly all actives have a fitted effect of over 35% in size. Note: potency is the fitted concentration of half-maximal effect. In short, it runs like this:
as §2

Assay [20] in a line: qHTS RealTime-Glo MT Cell Viability Assay in HepG2 cells - 0 hour (AID 1224889). Note: nearly all actives have a fitted effect of over 50% in size. In short, it runs like this:
as §6
% is set by controls: 0 for no effect and ±100 for the full control effect.

On to `CNc1ncnc2nc[nH]c12`, for which the Potency result in assay [1], in [2], in [3], in assay [6], in [7] and in [8] was “inactive” throughout. The Potency result in assay [9], in assay [10], in assay [12], in assay [13], in assay [14] and in [15] was “inactive” throughout. The Potency entry in [17], in assay [18] and in assay [19] was “inactive” in each case. In addition, the result in assay [4], in assay [11] and in assay [16] was inactive. Moreover, the max response in assay [5] was 3.96%.
In the case of `C1COCCO1`, the Potency entry in assay [1], in assay [2], in [3], in [6], in [7] and in [8] was “inactive” throughout. Further, the Potency result in [9], in [10], in [12], in [13], in [14] and in [15] was “inactive” throughout. For the same molecule, the Potency entry in assay [17], in assay [18], in assay [19] and in assay [20] was “inactive” in each case. The result in assay [4], in [11] and in assay [16] was inactive. Further, the max response in [5] is 4.29%.
As to `CC(=O)OC(C)(C)C`, the Potency entry in assay [1], in assay [2], in [3], in assay [6], in assay [7] and in [8] was “inactive” throughout. Also, the Potency entry in assay [9], in assay [10], in assay [12], in [13], in [14] and in assay [15] was “inactive” throughout. Also, the Potency result in [17], in assay [18], in assay [19] and in assay [20] was “inactive” each time. Moreover, the call in [4], in [11] and in [16] was inactive. In assay [5], the max response is 8.31%.
For the molecule `Cc1ncc(CSSCc2cnc(C)c(O)c2CO)c(CO)c1O`, the Potency entry in [1], in assay [2], in assay [3], in assay [6], in assay [7] and in assay [8] was “inactive” each time. The Potency entry in assay [9], in assay [10], in assay [12], in assay [13], in assay [14] and in [15] was “inactive” each time. The Potency result in assay [17], in assay [18], in [19] and in assay [20] was “inactive” in each case. For the same molecule, the molecule was classed as inactive in assay [4] and in [11]. In addition, in [5], the max response is 5.83%.
As to `CC/C=C\C#N`, the Potency entry in assay [1], in assay [2], in assay [3], in [6], in [7] and in assay [8] was “inactive” in each case. For the same molecule, the Potency result in assay [9], in assay [10], in assay [12], in assay [13], in assay [14] and in [15] was “inactive” in each case. In addition, the Potency result in assay [17], in assay [18], in assay [19] and in [20] was “inactive” throughout. For the same molecule, the call in assay [4], in assay [11] and in assay [16] was inactive. Also, the max response in assay [5] is 20.1%.
With `CCCCCOC(=O)Nc1nc(=O)n([C@@H]2O[C@H](C)[C@@H](O)[C@H]2O)cc1F`, the Potency entry in [1], in [2], in [3], in [6], in assay [7] and in [8] was “inactive” throughout. Besides, the Potency result in [9], in assay [10], in assay [12], in assay [13], in assay [14] and in assay [15] was “inactive” in each case. Moreover, the Potency entry in [17], in [18], in assay [19] and in assay [20] was “inactive” each time. For the same molecule, the call in assay [4], in assay [11] and in [16] was inactive. For the same molecule, in [5], the max response is 7%.
For `Nc1ccn(C2CO[C@H](CO)O2)c(=O)n1` (stereo partly specified), the Potency entry in [1], in assay [3], in assay [8], in [17], in [18] and in assay [20] was “inactive” in each case. Also, the Potency in assay [2] is 15.1 µM (active); in assay [6], 19 µM (active); in [7] it was 8.49 µM (active); in assay [9], 6.74 µM (active); in [10] it was 7.56 µM (active); in assay [12] it was 19 µM (active). In addition, the Potency was 26.8 µM (active) in assay [13], 5.35 µM (active) in [14], 16.9 µM (active) in [15] and 19 µM (active) in assay [19]. Further, the molecule was called inactive in assay [4], in [11] and in [16]. Moreover, the max response in [5] is -2.21%.
As for `CCCCOCC(C)OCC(C)O` (stereo unspecified), the Potency entry in assay [1], in assay [2], in assay [3], in assay [6], in assay [7] and in assay [8] was “inactive” in each case. In addition, the Potency entry in assay [9], in assay [10], in assay [12], in assay [13], in assay [14] and in [15] was “inactive” each time. Moreover, the Potency result in [17], in assay [18], in assay [19] and in assay [20] was “inactive” each time. For the same molecule, the result in [4], in assay [11] and in assay [16] was inactive. Besides, in assay [5], the max response is 2.63%.
`Cc1nc(-c2ccc(OCC(C)C)c(C#N)c2)sc1C(=O)O`: the Potency entry in assay [1], in assay [2], in [3], in assay [6], in assay [7] and in [8] was “inactive” throughout. The Potency entry in [9], in assay [10], in assay [12], in assay [13], in assay [14] and in assay [15] was “inactive” in each case. Moreover, the Potency entry in [17], in assay [18], in assay [19] and in assay [20] was “inactive” throughout. The outcome in assay [4], in assay [11] and in assay [16] was inactive. Also, the max response in assay [5] is -0.381%.
Regarding `C=CCOc1nc(OCC=C)nc(OCC=C)n1`, the Potency entry in assay [1], in [2], in [3], in [6], in [7] and in assay [8] was “inactive” in each case. Further, the Potency result in [9], in assay [10], in assay [12], in assay [13], in [14] and in assay [15] was “inactive” each time. The Potency entry in [17], in [18], in [19] and in [20] was “inactive” in each case. For the same molecule, the outcome in [4], in [11] and in [16] was inactive. The max response in assay [5] is 11.1%.
As for `OC[C@H]1O[C@@H]2O[C@H]3[C@H](O)[C@@H](O)[C@@H](O[C@H]4[C@H](O)[C@@H](O)[C@@H](O[C@H]5[C@H](O)[C@@H](O)[C@@H](O[C@H]6[C@H](O)[C@@H](O)[C@@H](O[C@H]7[C@H](O)[C@@H](O)[C@@H](O[C@H]8[C@H](O)[C@@H](O)[C@@H](O[C@H]9[C@H](O)[C@@H](O)[C@@H](O[C@H]1[C@H](O)[C@H]2O)O[C@@H]9CO)O[C@@H]8CO)O[C@@H]7CO)O[C@@H]6CO)O[C@@H]5CO)O[C@@H]4CO)O[C@@H]3CO`, the Potency entry in assay [1], in [2], in assay [3], in assay [6], in [7] and in [8] was “inactive” throughout. Besides, the Potency result in assay [9], in [10], in assay [12], in assay [13], in assay [14] and in assay [15] was “inactive” in each case. For the same molecule, the Potency entry in assay [17], in assay [18] and in assay [20] was “inactive” in each case. Also, the result in assay [4], in [11] and in assay [16] was inactive. In addition, the max response in assay [5] was 1.22%.
As for `CCCCCCC(CCCCCCCCCCC(=O)OCC(COC(C)=O)OC(C)=O)OC(C)=O` (stereo unspecified), the Potency entry in assay [1], in assay [2], in assay [3], in [6], in assay [7] and in assay [8] was “inactive” throughout. Further, the Potency entry in assay [9], in assay [10], in assay [12], in assay [13], in [14] and in assay [15] was “inactive” in each case. For the same molecule, the Potency entry in assay [17], in assay [18] and in assay [20] was “inactive” in each case. The molecule was called inactive in [4], in assay [11] and in [16]. The max response in [5] was 14.5%.
